# Laboratory results: PubChem BioAssay (NCI)
# About 83,000 compounds went through this panel and 20% of them were active in at least one assay; those are over-represented in the sample as a whole.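 48-hour exposure, single concentration, 96-well plates; percent growth endpoint where 0 means no net growth. Active: below 10.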 Values without a mark were called inactive. Activity calls are given as the source filed them.
# Test system: MDA-MB-468 breast
# Test: NCI-60 one-dose screen, 48 h (100 = growth as untreated, 0 = no growth, -100 = all killed)
# Settings: 10 µM unless noted
row,SMILES,growth
1,Cn1cc(-c2cc(N)n3nc(-c4cn(C)c5ccc(Cl)cc45)cc3n2)c2cc(Cl)ccc21,96.3%
2,O=[N+]([O-])c1cc(C(F)(F)F)ccc1Sc1ccc(C(F)(F)F)cc1[N+](=O)[O-],-4.58% (active)
3,COc1cc(-c2ncn(/C=C\c3nnco3)n2)cc(C(F)(F)F)c1,-28.9% (active)
4,NS(=O)(=O)c1ccc(N=Nc2ccc(-c3nn4cc(-c5ccccc5)nc4s3)cc2)cc1,100%
5,O=C(NO)c1ccc(Cn2c(=O)n(-c3ccccc3)c(=O)c3ccccc32)cc1,16.9%
6,Cc1ccc(N)c(O)c1,78.7%
7,CCC(C)(C)c1ccc(OCCCCCCN2CCN(c3ccc(C)c(Cl)c3)CC2)cc1,47.1%
8,CCN(CC)CCNC(=O)c1ccc(NC(C)=O)cc1,111%
9,CCCC(=O)NC(c1cccnc1)c1cc(C(C)=O)c2cccnc2c1O (stereo not given),15.8%
10,Cc1ccc(/C=C/c2nn3c(-c4ccco4)nnc3s2)cc1C,107%
11,O=C1N=c2cc3c(cc2=C/C1=C/c1sc(=S)n(CCc2ccc(O)cc2)c1O)OCCO3,42.5%
12,CCOC(=O)n1cc(C2=C(c3ccc(OC)c(OC)c3)COC2=O)c2ccccc21,-41.8% (active)
13,CC1CCC(=O)N1c1ccc(N)cc1 (stereo not given),115%
14,C=CCn1c(SCC(=O)Nc2cccc(C(=O)/C=C/c3ccc(C)cc3)c2)nc2ccccc2c1=O,76.3%
15,C=CCn1c(C)nc2cc(Nc3nc(Cl)nc4ccccc34)ccc21,83.7%
16,Cc1nc2ccccc2n1-c1ncnc2c1CC(C)c1ccccc1N2C (stereo not given),80.9%
17,NC(=S)Cc1ccccc1,89.8%
18,N#Cc1c(-c2cccs2)cc(-c2cnccn2)nc1SCC(=O)N/N=C/c1ccc(Cl)cc1,108%
19,Nc1ncc(-c2ccc3ncnc(N4CCc5cc(F)c(Cl)cc54)c3c2)cc1C(F)(F)F,-26.1% (active)
20,c1ccc(-c2nc3sc(-c4ccccc4)cn3n2)cc1,85.2%

row,SMILES,growth
1,COc1ccc(S(=O)(=O)c2ccc(F)cc2)cc1,105%
2,COc1cccc(/C=C2\C=C(c3ccccc3)N(Cc3ccccc3)C2=O)c1,45.3%
3,Cn1cc(-c2nonc2-c2c[nH]c3ccc(Br)cc23)c2cc(Br)ccc21,21%
4,Cc1ccc(N(CC(=O)Nc2ccc(S(=O)(=O)NC3CCN(C)CC3)cc2)S(=O)(=O)c2ccc(Cl)cc2)cc1,50.3%
5,O=C(/C=C/c1ccco1)Nc1ncc(Cc2cccc(C(F)(F)F)c2)s1,10.1%
6,COc1ccc(C2CC(c3ccc4c(c3)OCO4)=NN2C=O)cc1 (stereo not given),93.3%
7,CSc1cccc(NC(=O)Nc2nc3c(C)cccc3s2)c1,84.6%
8,CC(=O)c1c(C)nc(SCC(=O)Nc2cccc(O)c2)n1-c1ccc(Cl)cc1,79.7%
9,CCOc1ccc(NC2=C(Cl)C(=O)c3nc(C)ccc3C2=O)cc1,-95.2% (active)
10,O=C(CCCCC(=O)Nc1ccc2c(c1)/C(=C/c1ccc[nH]1)C(=O)N2)NO,49%
11,Clc1ccc(-c2nc(Br)cn3ccnc23)cc1,78.9%
12,Cc1ccc2nc3ccccc3c(NCc3ccccc3)c2c1,-11% (active)
13,O=[N+]([O-])c1ccc(-c2nc(N3CCOCC3)c3c4c(sc3n2)CCCC4)cc1,94.8%
14,CCc1c(C(=O)N[C@@H](C(=O)OCc2ccccc2)C(C)O)[nH]c2ccc(Cl)cc12 (stereo not given in full),79.1%
15,COc1ccc(-n2c(=O)n(-c3ccc(-c4nc5ccc(F)cc5s4)cc3)c(=O)c3cccnc32)cc1,121%
16,COCCOc1ccc2ncc(C#Cc3cncc(C(=O)Nc4ccc(CN5CCN(C)CC5)c(C(F)(F)F)c4)c3)n2n1,7.9% (active)
17,O=C1NC(SCc2ccc(F)cc2)=N/C1=C/c1cccc(OCc2ccc(Cl)cc2)c1,62.9%
18,N/C(=N\c1nc2c(Br)cccc2s1)C(Br)Br,-58.8% (active)
19,COc1ccc(-c2nc(/C=C3\SC(=NCc4ccccc4)NC3=O)c3ccccn23)cc1,-56.9% (active)
20,Cc1cc2nc3cc(C)c(N)cc3[n+](-c3ccccc3)c2cc1N,2.5% (active)
